The record followed here is PubChem BioAssay (Tox21).

Test [1] can be described thus: qHTS RealTime-Glo MT Cell Viability Assay in HepG2 cells - 40 hour (AID 1224870). Note: nearly all actives have a fitted effect of over 50% in size. Summed up:
(§1)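 HepG2 cells (600/well) mixed with RealTime-Glo MT reagent, settled 5 h at 37 C/5% CO2 before compound addition. Nonlytic NanoLuc luminescence from viable-cell prosubstrate reduction read repeatedly during 40 h treatment at 37 C.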
Background: qHTS replaces the single test concentration by a dilution series.

A short description of test [2]: A CellTox Green Cytotoxicity Assay to monitor cytotoxicity in HEK293 cells - 40 hour (AID 1224871). Note: nearly all actives have a fitted effect of over 45% in size. Note: potency is the fitted concentration of half-maximal effect. Summed up: (§2)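 Cytotoxicity was tracked continuously in HEK293 cells by a DNA-binding dye excluded from viable cells. Compounds were transferred in DMSO 5 h after seeding; fluorescence was recorded at intervals up to 40 h.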
The nature of test [3]: qHTS RealTime-Glo MT Cell Viability Assay in HEK293 cells - 16 hour (AID 1224872). For activity change, negative = cytotoxicity: top concentration of the series differs between compounds. Note: nearly all actives have a fitted effect of over 50% in size. Note: potency is the fitted concentration of half-maximal effect. Summed up:
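Quantitative high-throughput screen of the Tox21 10K library in HEK293: cells and RealTime-Glo reagents plated together, compound added at 5 h, luminescence monitored through 40 h at 37 C.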

A short description of test [4]: qHTS RealTime-Glo MT Cell Viability Assay in HepG2 cells - 8 hour (AID 1224873). Note: nearly all actives have a fitted effect of over 55% in size. Summed up:
as §1

A short description of test [5]: qHTS RealTime-Glo MT Cell Viability Assay in HEK293 cells - 40 hour (AID 1224874). Note: nearly all actives have a fitted effect of over 50% in size. Note: potency is the fitted concentration of half-maximal effect. Particulars: RealTime-Glo luminescence; max response: hits give low values. Put shortly: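 Nonlytic bioluminescent viability monitoring. HEK293 at 600 cells/well with reagent; 5 h settle; compound transfer by pintool; plates held at 37 C and read at set time points.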
Test [6] in a line: A CellTox Green Cytotoxicity Assay to monitor cytotoxicity in HEK293 cells - 24 hour (AID 1224875). For activity change: series mostly up to about 77 µM. Note: nearly all actives have a fitted effect of over 45% in size. Note: potency is the fitted concentration of half-maximal effect. Put shortly: as §2
A short description of test [7]: A CellTox Green Cytotoxicity Assay to monitor cytotoxicity in HepG2 cells - 16 hour (AID 1224876). Note: nearly all actives have a fitted effect of over 45% in size. Note: potency is the fitted concentration of half-maximal effect. Put shortly: (§3)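 Real-time, homogeneous cytotoxicity readout: dead-cell DNA staining by CellTox Green in HepG2 monolayers, fluorescence measured at timed intervals up to 40 h of continuous compound exposure.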
The nature of test [8]: qHTS RealTime-Glo MT Cell Viability Assay in HepG2 cells - 32 hour (AID 1224877). Note: nearly all actives have a fitted effect of over 55% in size. Summed up: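 Compound treatment began 5 h after plating HepG2 cells (600/well) with NanoLuc luciferase and prosubstrate. Plates stayed at 37 C for 40 h; luminescence was captured at six time points, 0 h through 40 h.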
A short description of test [9]: A CellTox Green Cytotoxicity Assay to monitor cytotoxicity in HepG2 cells - 24 hour (AID 1224878). Note: nearly all actives have a fitted effect of over 45% in size. Summed up:
as §3

Test [10] is described as follows: A CellTox Green Cytotoxicity Assay to monitor cytotoxicity in HepG2 cells - 40 hour (AID 1224879). Note: nearly all actives have a fitted effect of over 40% in size. Note: potency is the fitted concentration of half-maximal effect. Put shortly: as §3

Records with an inconclusive call do not appear. A number with no mark means an inactive call. Activity calls are given as the source filed them. Calls come from the whole dose curve; as a rule, active = well fitted curve in the direction sought with a large enough effect in the repeat runs; inconclusive = weak or mixed curves; inactive = no such curve, though single readings can be large; an effect the other way counts as inactive or inconclusive.
% is set by controls: 0 for no effect and ±100 for the full control effect.

As for `O=C(O)C1CCC1`, the Potency entry in [1], in test [2], in test [3], in [6], in [7] and in test [8] was “inactive” throughout. Also, the Potency entry in test [9] and in [10] was “inactive” throughout. Further, the molecule was called inactive in test [4]. The max response in test [5] was -0.0608%.

Take `Nc1ccn(C2CO[C@H](CO)O2)c(=O)n1` (stereo partly specified): the Potency entry in test [1], in test [3] and in test [8] was “inactive” throughout. For the same molecule, the Potency in test [2] is 15.1 µM (active); in test [6] it was 19 µM (active); in test [7], 8.49 µM (active); in test [10], 7.56 µM (active). Further, the molecule was classed as inactive in test [4]. Also, in test [5], the max response is -2.21%.

Regarding `CN(C)CCOC(c1ccc(Cl)cc1)c1ccccn1` (stereo unspecified), the Potency entry in [1], in test [2], in test [3], in test [6], in [7] and in [8] was “inactive” in each case. Besides, the Potency entry in [9] and in test [10] was “inactive” in each case. Further, in test [4], the outcome was inactive. Besides, the max response in test [5] is 6.99%.

On to `CCCCOCC(C)OCC(C)O` (stereo unspecified), for which the Potency result in test [1], in [2], in test [3], in [6], in test [7] and in test [8] was “inactive” throughout. Besides, the Potency entry in test [10] was “inactive”. Further, in test [4], the outcome was inactive. Also, the max response in test [5] is 2.63%.

On to `CCn1cc(C(=O)O)c(=O)c2cc(F)c(N3CCN(C)CC3)cc21`, for which the results for the activity change, negative = cytotoxic in [1] and in test [8] were 1.6% [at 15.8 µM] and 1.05% [at 15.8 µM], respectively. In addition, the cytotoxicity increase in test [2] is -12.2% [at 15.8 µM]; in test [7], -8.46% [at 15.8 µM]; in test [10] it was -14.4% [at 15.8 µM]. For the same molecule, the activity change, negative = cytotoxicity in test [3] was 4.51% [at 15.8 µM]. Moreover, the viability change, negative = cytotoxic in test [4] is 2.21% [at 15.8 µM]. Also, in test [5], the max response was -1.49%. The activity change in [6] is -4.84% [at 15.8 µM, hits give high values]. In addition, the cytotoxicity in test [9] was -13.3% [at 15.8 µM].

`COC(=O)CCCCCCCCC(=O)OC`: the Potency entry in test [1], in test [2], in [3], in test [6], in [7] and in test [8] was “inactive” each time. The Potency entry in test [10] is “inactive”. Moreover, the result in test [4] was inactive. In addition, the max response in [5] is 2.88%.

For `C[C@H]1O[C@@H](n2cc(F)c(=O)[nH]c2=O)[C@H](O)[C@@H]1O`, the Potency entry in test [1], in test [2], in test [3], in test [6], in test [7] and in test [8] was “inactive” throughout. Besides, the Potency result in test [10] is “inactive”. Further, the result in test [4] was inactive. Also, the max response in test [5] was 0.654%.

For `C=C(C)[C@@H]1CCC2=CC(=O)C[C@@H](C)[C@]2(C)C1`, the Potency result in test [1], in test [2], in [3], in test [6] and in [8] was “inactive” throughout. In test [4], the result was inactive. Further, the max response in test [5] is 3.58%.

On to `CCCOCC(C)OCC(C)O` (stereo unspecified), for which the Potency result in [1], in [2], in test [3], in [8], in test [9] and in test [10] was “inactive” throughout. In test [4], the molecule was classed as inactive. The max response in test [5] is 5.98%.

Consider `O=C(O)/C=C/c1ccc(/C=C/C(=O)O)cc1`, for which the Potency result in test [1], in test [2], in test [3], in test [7], in [8] and in [9] was “inactive” in each case. Also, the Potency entry in test [10] is “inactive”. In addition, in test [4], the molecule was classed as inactive. Moreover, in test [5], the max response is 3.8%.

For `C#CC(O)C(CC)CCCC` (stereo unspecified), the Potency entry in [1], in test [2], in test [3], in [7], in test [8] and in [9] was “inactive” each time. Further, the Potency result in test [10] is “inactive”. Also, the outcome in [4] was inactive. For the same molecule, the max response in test [5] was 11.7%.

`CCn1c(=O)c2c(nc(/C=C/c3ccc(OC)c(OC)c3)n2C)n(CC)c1=O`: the Potency entry in test [1], in [2], in test [7], in [8], in test [9] and in test [10] was “inactive” throughout. For the same molecule, the Potency in test [3] and in test [5] was 1.69 µM (active) throughout. For the same molecule, the outcome in test [4] was inactive.

With `O=C(O)/C=C/c1ccc(Cn2ccnc2)cc1`, the Potency entry in test [1], in test [2], in [3], in test [6], in [8] and in test [9] was “inactive” throughout. Moreover, the Potency entry in [10] was “inactive”. In addition, in test [4], the molecule was called inactive. In addition, the max response in test [5] was 2.89%.

As to `COC(=O)[C@H]1[C@H]2C[C@@H]3c4[nH]c5cc(OC)ccc5c4CCN3C[C@H]2C[C@@H](OC(=O)COc2ccc(OC)cc2)[C@@H]1OC`, the Potency result in test [1], in [2], in test [3], in [7], in test [8] and in test [10] was “inactive” throughout. The outcome in [4] was inactive. For the same molecule, the max response in [5] was 6.2%.

Take `CCCCc1ccc2cccc(S(=O)(=O)O)c2c1`: the Potency result in test [1], in test [2], in [3], in test [7] and in test [8] was “inactive” each time. Moreover, the result in test [4] was inactive. Also, the max response in test [5] is 3.37%.

`CCOC(=O)Nc1ccc2c(c1)N(C(=O)CCN1CCOCC1)c1ccccc1S2`: the Potency entry in test [1], in test [2], in [3], in test [6], in test [8] and in [9] was “inactive” each time. The Potency entry in test [10] was “inactive”. Also, the result in [4] was inactive. For the same molecule, in [5], the max response was -6.68%.

Regarding `CC(C)(C)N(CCO)CCO`, the Potency entry in test [1], in test [2], in [3], in test [6], in test [8] and in [9] was “inactive” throughout. Further, the Potency entry in test [10] was “inactive”. Moreover, the molecule was called inactive in test [4]. Besides, the max response in test [5] is 0.933%.

For `C=CCSCC1Nc2cc(Cl)c(S(N)(=O)=O)cc2S(=O)(=O)N1` (stereo unspecified), the Potency result in test [1], in [2], in test [3], in test [6], in test [8] and in test [10] was “inactive” in each case. Further, the result in test [4] was inactive. Further, the max response in test [5] was 10.2%.

For `CCC(=O)/C=C/c1ccc(OC)cc1`, the Potency result in test [1], in test [2], in test [3], in [6], in [8] and in [9] was “inactive” in each case. Further, in test [10], the Potency entry was “inactive”. Moreover, the molecule was called inactive in test [4]. In addition, the max response in test [5] is -0.0895%.

In the case of `N#CCN(CC#N)CCN(CC#N)CC#N`, the Potency result in test [1], in [2], in [3], in test [7], in test [8] and in test [9] was “inactive” throughout. Moreover, in [10], the Potency entry was “inactive”. The outcome in test [4] was inactive. Also, the max response in test [5] is 4.6%.

`CCCCCCCCCCCCCCCCCCOCC(O)CO` (stereo unspecified): the Potency result in [1], in test [2], in test [3], in test [6], in test [8] and in test [10] was “inactive” throughout. Moreover, the outcome in [4] was inactive. Also, the max response in test [5] was -20.9%.

For the molecule `CCCCCCCCCCCCCCCCCC(=O)OCCCCCCCCCCCCCC(C)C`, the Potency result in test [1], in test [2], in [3], in [7], in test [8] and in test [9] was “inactive” each time. Besides, the Potency entry in test [10] is “inactive”. For the same molecule, the result in test [4] was inactive. In addition, the max response in test [5] was 1.07%.

With `N#CC1(O)CCCCC1`, the Potency result in [1], in test [2], in [3], in [7], in test [8] and in test [9] was “inactive” in each case. The Potency entry in test [10] was “inactive”. Also, the molecule was called inactive in test [4]. Moreover, the max response in test [5] is -16.1%.

As to `CCC(=O)Nc1cccc(N)c1`, the Potency entry in test [1], in test [2], in [3], in test [6], in [8] and in test [9] was “inactive” throughout. For the same molecule, the Potency result in [10] was “inactive”. Further, the molecule was classed as inactive in test [4]. Besides, the max response in test [5] was 0.318%.
